{
  "source": "PubChem BioAssay (Tox21)",
  "note": "Inconclusive results are not listed. Unmarked numbers belong to inactive results. Calls follow the shape of the dose curve; as a rule, active = well fitted inhibition curve with a large enough effect in the repeat runs; inconclusive = weak or mixed curves, or effect the other way; inactive = no such curve, though single readings can be large or run the other way. % is scaled to controls: 0 for no effect and ±100 for the full control effect.",
  "data": [
    {"experiment": "qHTS assay to identify small molecule antagonists of the retinoic acid receptor (RAR) signaling pathway (AID 1159552; also: nearly all actives have a fitted effect of over 50% in size)", "conditions": "C3RL4 RARE luciferase reporter, retinol-stimulated, 6 h; series mostly up to 92.4 µM; activity, negative = inhibition: at the top concentration", "source_text": "National Center for Advancing Translational Sciences [NCATS]\nNIH Chemical Genomics Center [NCGC]\nU.S. Environmental Protection Agency [EPA]\nNational Institutes of Environmental Health Sciences [NIEHS]\nNational Toxicology Program [NTP]\nU.S. Food and Drug Administration [FDA]\nAll-trans Retinoic acid (atRA) is the potent natural metabolite of retinol and plays an important role in normal embryonic development and maintenance of cellular phenotype in adult animals. atRA is the activating ligand for the retinoic acid receptors (RARs) which form heterodimers with retinoid X receptors (RXRs) on the retinoic acid response element (RARE). Through activation of the RAR/RXRs nuclear receptors, atRA regulates the transcription of a large number of protein-coding genes and regulatory RNAs. Intracellular levels of atRA are controlled by the retinol signaling pathway (RSP) that regulates the biosynthesis and catabolism of atRA to maintain physiological levels. Chemicals that interfere with the RSP can cause abnormal intracellular levels of atRA and therefore are potential developmental toxicants. To assess compounds for the potential adverse effect on embryonic development through interfering with retinol signaling, a cell-based RARE luciferase reporter gene assay was used. C3RL4 cell line (OARSA/CFSAN/FDA, Laurel, MD) was used to screen Tox21 10K compound library for identifying inhibitors of the RSP.\nTox21 Assay Protocol Summary:\nC3RL4 cells were seeded at 1,000/well in 4 uL of assay medium into white solid 1,536-well tissue culture plates (Greiner Bio-One North America Inc. Monroe, NC) using a Multidrop Combi (Thermo Scientific, Waltham, MA) dispenser. After incubation at 37 C and 5% CO2 for an overnight, 23 nL of compounds dissolved in DMSO, positive control or DMSO only were transferred by a Pintool station (Kalypsys, San Diego, CA). One ul of 1 uM (final concentration) of Retinol was added right after the compound addition by using a Flying Reagent Dispenser (FRD) (Aurora Discovery, San Diego, CA). After 6 hr incubation at 37 C and 5% CO2, 5 uL of Amplite Luciferase reagent (AAT Bioquest Inc. Sunnyvale, CA) was added to each assay plate using an FRD. Luminescence was quantified on a ViewLux plate reader (PerkinElmer, Waltham, MA) after 30 min incubation at room temperature.", "values": [
      {"smiles": "CCOC(=O)C(C)(C)C", "activity, negative = inhibition": "-8.08%"},
      {"smiles": "CNC(=O)C(c1ccccc1)c1ccccc1", "activity, negative = inhibition": "-3.36%"},
      {"smiles": "CN=C(NC#N)NCCSCc1csc(N=C(N)N)n1", "activity, negative = inhibition": "13.7% [at 42.5 µM]"},
      {"smiles": "CN[C@@H]1[C@@H](O)[C@@H](O[C@@H]2[C@H](O)[C@H](O[C@H]3OC(CN)=CC[C@H]3N)[C@@H](N)C[C@H]2N)OCC1(C)O", "note": "(stereo not given in full)", "activity, negative = inhibition": "15.5% [at 42.5 µM]"},
      {"smiles": "Cc1cccc(NC(=S)N(C)C)c1", "activity, negative = inhibition": "20.1%"},
      {"smiles": "CC(CC(=O)O)CC(C)(C)C", "note": "(stereo not given)", "activity, negative = inhibition": "-1.61%"},
      {"smiles": "CC(C)CCO", "activity, negative = inhibition": "-0.837%"},
      {"smiles": "N#CCCOCCOCCC#N", "activity, negative = inhibition": "-1.15%"},
      {"smiles": "CO/N=C(/C(=O)N[C@@H]1C(=O)N2C(C(=O)O)=C(Cn3nnc(C)n3)CS[C@H]12)c1csc(N)n1", "activity, negative = inhibition": "13.9% [at 42.5 µM]"},
      {"smiles": "NS(=O)(=O)c1ccccc1OC(F)(F)F", "activity, negative = inhibition": "6.98%"},
      {"smiles": "CC1=NN(c2ccc(S(=O)(=O)O)cc2)C(=O)C1N=Nc1ccccc1", "note": "(stereo not given)", "activity, negative = inhibition": "16.1%"},
      {"smiles": "NS(=O)(=O)c1cc2c(cc1Cl)NC(CC1CCCC1)NS2(=O)=O", "note": "(stereo not given)", "activity, negative = inhibition": "2.87% [at 42.5 µM]"},
      {"smiles": "CCOC(=O)CCCCCCCCC(=O)OCC", "activity, negative = inhibition": "-2.73%"},
      {"smiles": "CC(C)(CO)[C@@H](O)C(=O)NCCCO", "activity, negative = inhibition": "0.178% [at 42.5 µM]"},
      {"smiles": "C=C[C@@H](C)CCC=C(C)C", "activity, negative = inhibition": "12.1%"},
      {"smiles": "COc1cc(C=O)ccc1OC(=O)C(C)C", "activity, negative = inhibition": "7.3%"},
      {"smiles": "CC(C)(c1ccc(Oc2ccc3c(c2)C(=O)OC3=O)cc1)c1ccc(Oc2ccc3c(c2)C(=O)OC3=O)cc1", "activity, negative = inhibition": "0.804%"},
      {"smiles": "CCC(C)(CCC(C)C)C(=O)[O-].CCC(C)(CCC(C)C)C(=O)[O-].[Zn+2]", "note": "(stereo not given)", "activity, negative = inhibition": "-5.4%"},
      {"smiles": "O=C(O)Cc1cccc(-c2cc(CCCCCCc3ccc(O[C@H]4O[C@H](CO)[C@@H](O)[C@H](O)[C@@H]4O)c(-c4cccc(CC(=O)O)c4)c3)ccc2O[C@H]2O[C@H](CO)[C@@H](O)[C@H](O)[C@@H]2O)c1", "activity, negative = inhibition": "-0.764% [at 0.349 µM]"},
      {"smiles": "O=S(=O)(O)SSS(=O)(=O)O", "activity, negative = inhibition": "0.628%"},
      {"smiles": "CC(C)C(=O)Nc1cccc(C(F)(F)F)c1", "activity, negative = inhibition": "11.4% [at 42.5 µM]"},
      {"smiles": "Cc1nc2n(c(=O)c1CCN1CCC(C(=O)c3ccc(F)cc3)CC1)CCS2", "activity, negative = inhibition": "-1.89% [at 42.5 µM]"},
      {"smiles": "Cc1ccc(S(=O)(=O)NC(=O)NC2CCCCCCC2)cc1", "activity, negative = inhibition": "9.01% [at 42.5 µM]"},
      {"smiles": "O=C(O)c1ccccc1C(=O)Nc1ccc(S(=O)(=O)Nc2nccs2)cc1", "activity, negative = inhibition": "3.55% [at 42.5 µM]"},
      {"smiles": "COCC(=O)Nc1c(I)c(C(=O)NCC(O)CO)c(I)c(C(=O)N(C)CC(O)CO)c1I", "note": "(stereo not given)", "activity, negative = inhibition": "8.92% [at 42.5 µM]"},
      {"smiles": "O=c1[nH]c(=O)c2[nH]c(=O)[nH]c2[nH]1", "activity, negative = inhibition": "2.16% [at 8.39 µM]"},
      {"smiles": "COc1ccc(NS(=O)(=O)c2ccc(N)cc2)nn1", "activity, negative = inhibition": "6.77% [at 42.5 µM]"},
      {"smiles": "C=CCOc1c(Br)cc(C(C)(C)c2cc(Br)c(OCC=C)c(Br)c2)cc1Br", "activity, negative = inhibition": "7.18% [at 42.5 µM]"},
      {"smiles": "CCCCOC(=O)C(C)OC(=O)CCC", "note": "(stereo not given)", "activity, negative = inhibition": "5.7%"},
      {"smiles": "C[C@H]1O[C@H](O[C@H]2[C@H](O)[C@@H](O)[C@@H](O[C@H]3[C@H](O)[C@@H](O)[C@H](O)O[C@@H]3CO)O[C@@H]2CO)[C@H](O)[C@@H](O)[C@@H]1N[C@H]1C=C(CO)[C@@H](O)[C@H](O)[C@H]1O", "activity, negative = inhibition": "0.984% [at 42.5 µM]"},
      {"smiles": "COc1cccc2sc(N)nc12", "activity, negative = inhibition": "68.1%"},
      {"smiles": "CCCCCC1CCCC(=O)O1", "note": "(stereo not given)", "activity, negative = inhibition": "2.91%"},
      {"smiles": "CCCCOC(=O)[C@@H](C)Oc1ccc(Oc2ccc(C(F)(F)F)cn2)cc1", "activity, negative = inhibition": "0.79%"},
      {"smiles": "O=C(CN1CCN(Cc2ccc3c(c2)OCO3)CC1)N1c2ccccc2Sc2ccccc21", "activity, negative = inhibition": "-2.95% [at 42.5 µM]"},
      {"smiles": "CCOC(=O)CCc1ccccc1", "activity, negative = inhibition": "-2.95%"},
      {"smiles": "CC(C)(C)c1ccc(C=O)cc1", "activity, negative = inhibition": "23.9%"},
      {"smiles": "CC(C)c1ccccc1O", "activity, negative = inhibition": "-0.706%"},
      {"smiles": "CN(C)CCOCCN(C)CCO", "activity, negative = inhibition": "8.8%"},
      {"smiles": "CCN(CC)C(=O)C1CN2CCc3cc(OC)c(OC)cc3C2CC1OC(C)=O", "note": "(stereo not given)", "activity, negative = inhibition": "12% [at 42.5 µM]"},
      {"smiles": "NC(Cc1c[nH]c2ccccc12)C(=O)O", "note": "(stereo not given)", "activity, negative = inhibition": "-0.331% [at 42.5 µM]"}
    ]}
  ]
}
